Measurements from the supplement of paper PMC10338343.
± gives the standard deviation. The full ranking holds about 6,200 sequences; the median of “pre-steady-state target cleavage rate” is about 0.29, and the highest 2% start at about 2. Shown is part of a subset that was picked to be rich in the highest values.

tested on: MIWI (PIWIL1) piRISC loaded with piRNA #1 (30 nt); test: pre-steady-state target cleavage rate (min^-1); MIWI and MILI are mouse PIWI proteins and EfPiwi is from a freshwater sponge; tags in brackets are library labels; higher = faster piRNA-guided slicing of the target; conditions: guide: piRNA #1 5'p-UGAGGUAGUAGGUUGUAUAGUAUCCAGAGG; auxiliary factor: 500 nM mouse GTSF1
Outline: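 Active affinity-purified piRISC carrying one synthetic guide (1 nM) was mixed with a transcribed, DNA-blocked target RNA library […] in HEPES–potassium acetate buffer at 33 °C for 0–8 or 0–960 min, with or without 500 nM GTSF1 partner protein. Uncleaved targets were then sequenced and normalised to depth and to weakly complementary targets. Three trials were pooled, and k3 was capped at 0.0001 min^-1. A burst-and-steady-state fit was applied to obtain the pre-steady-state cleavage rate.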
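Note: 1 nM active piRISC with 0.1 nM target library at 33 °C single turnover.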

Row | Sequence | pre-steady-state target cleavage rate
1 | GGAGACGAUACUAUUCAUCCUACUACCUCA | 1.09 ± 0.061
2 | CCUCUGGUUACUAUACAACCUACUACCACA | 1.79 ± 0.14
3 | GCUCAGGUUACUAUACAACCUACUACCUCA | 2.01 ± 0.12
4 | CCUGUGGUUACUAUACAACCUACUACCUCA | 1.17 ± 0.058
5 | GCUCUGGAUACGAUACAACCUACUACCUCA | 1.7 ± 0.086
6 | GGACUGGCAUACUAUACAACCUACUACCUCA | 1.68 ± 0.12
7 | GGUCUGGAUACUAUACAACCUACUACCUCCA | 2.06 ± 0.12
8 | GGAGAGGAUACUAUACAACCUACUGACCUCA | 0.576 ± 0.034
9 | GGAGACGAUACUAUACAACCUACUACCUCC [g2:g24:cont:t1C] | 1.5 ± 0.075
10 | GCUCUGGAUACUAUACAACCUACUAACCUCA | 1.71 ± 0.11
11 | GGAGACCUAACUAUACAACGUACUAGCUCA | 0.024 ± 0.0084
12 | GGAGUGGUUACUAUAGAACCUACUACCUCA | 1.24 ± 0.08
13 | GGAGACCAUAACUAUACAACCUACUACCUCA | 1.24 ± 0.089
14 | CCUCUGGAUACAAUACAACCUACUACCUGA | 0.657 ± 0.085
15 | GGAGAGAUACUAUACAACCUACUACCUCA | 1.89 ± 0.11
16 | CCUCCUGGAUACUAUACAACCUACUACCUCA | 2.25 ± 0.13
17 | GGACUGGAUACUAUACAACCUACUACCUCC [g2:g27:cont:t1C] | 1.42 ± 0.088
18 | GGAGUGGAUACUACACAACCUACUACCUCA | 1.71 ± 0.097
19 | GGUCUGGAUACUAUACUUCCUACUACCUCA | 0.248 ± 0.029
20 | GGAGGGGAUACUAUACAACCUACUACCUCA | 1.51 ± 0.069
21 | GCUCUGGAAACUAUACAACCUACUACCACA | 1.42 ± 0.15
22 | GCUCUCCAUACUAUACAACCUACUACCUCA | 2.13 ± 0.13
23 | GGUGUGGAUACUAUACAACCUACUACCUGA | 0.419 ± 0.069

Row | Sequence | pre-steady-state target cleavage rate
24 | GGAGACGAUACUAUACAACCUACUACGUGA | 0.348 ± 0.054
25 | GGAGACCUAUGUAUAGAACCUUCUACCUCA | 0.0033 ± 0.0012
26 | CCUCUGGAUCCUAUACAACCUACUACCUCA | 1.38 ± 0.14
27 | CCUCUGAUACUAUACAACCUACUACCUCA | 2.11 ± 0.12
28 | GGUCUGGAUAGUAUACAUCCUACUACCUCA | 0.741 ± 0.083
29 | GCUCUGGAAUACUAUACAACCUACUACCUCA | 1.92 ± 0.1
30 | GGAGACCUAUCUAUAGAACCUAGUACCUCA | 0.0363 ± 0.0089
31 | GGAGACCAUACUAUUCUACCUACUACCUCA | 0.224 ± 0.035
32 | CCUCUGCUUACUAUACAACCUACUACCUCA | 2.19 ± 0.15
33 | GGAGUGGAUACUAUAGAACCUACUACCUCA | 1.34 ± 0.076
34 | GCUCCUGGAUACUAUACAACCUACUACCUCA | 2.13 ± 0.11
35 | GGUCAGGAUACUUUACAACCUACUACCUCA | 1.54 ± 0.085
36 | GCUCUGGAUACUAUACAACCUAUCUACCUCA | 0.356 ± 0.028
37 | GGAGACCAUACUAAUACAACCUACUACCUCA | 0.978 ± 0.08
38 | CCUCUGGAUACUAUACAACCUACUACUUCA | 2.32 ± 0.16
39 | CCACUGGAAACUAUACAACCUACUACCUCA | 2.06 ± 0.11
40 | GGUCUGGUACUAUACAACCUACUACCUCA | 1.73 ± 0.11
41 | CCUCUGGAUACUAUAUAACCUACUACCUCA | 2.07 ± 0.12
42 | GCCUCUGGAUACUAUACAACCUACUACCUCA | 1.89 ± 0.12
43 | GGAGUGGUUUCUAUACAACCUACUACCUCA | 1.32 ± 0.081
44 | GCUCUCCUUACUAUACAACCUACUACCUCA | 1.85 ± 0.12
45 | GGAGACGAUACUAUACAACCUACUACCUCCA | 2.06 ± 0.12
46 | GCUCUGGAUACUAUACAACCUACUUACCUCA | 2.1 ± 0.13

Row | Sequence | pre-steady-state target cleavage rate
47 | GCUCUGGAUACUAUACAACCUACUACUUCA | 2.26 ± 0.14
48 | GCUCCGGAUACUAUACAACCUACUACCUCA | 1.81 ± 0.12
49 | CCUCUGGAUAUUAUACAACCUACUACCUCA | 2.15 ± 0.12
50 | GCUCAGGAAACUAUACAACCUACUACCUCA | 1.78 ± 0.1
51 | GGUCUGGAUACUAUACAACCUACUACUCUCA | 1.2 ± 0.1
52 | GGAGUGUGAUACUAUACAACCUACUACCUCA | 1.81 ± 0.1
53 | CCUCUGGAUACUAUUCAACCUAGUACCUCA | 0.085 ± 0.021
54 | GGUCAGGAUACUAUACAACCUACUAGCUCA | 0.255 ± 0.033
55 | GGUCAGGAAACUAUACAACCUACUACCUCA | 1.77 ± 0.12
56 | CCUCUGGAUACUAUACAACCUAGUACCUCA | 0.172 ± 0.039
57 | GCUCAGGAUUCUAUACAACCUACUACCUCA | 1.87 ± 0.092
58 | CCUCUGGAUAGUAUACAACCUACUUCCUCA | 0.21 ± 0.034
59 | GGACUGCUUACUAUACAACCUACUACCUCA | 1.54 ± 0.14
60 | GGUCUGGAUUCUAUAGAACCUACUACCUCA | 0.979 ± 0.064
61 | GCUCUGGAUACUUAUACAACCUACUACCUCA | 1.53 ± 0.084
62 | GGUCUGGAUAUUAUACAACCUACUACCUCA | 1.98 ± 0.12
63 | GGAGUGGAUACUGAUACAACCUACUACCUCA | 1.3 ± 0.098
64 | GGAGACCUAACAAUACAACCUACUACCUGA | 0.00542 ± 0.0049
65 | GCUCUGGAUACUAUACAACGUACUUCCUCA | 0.486 ± 0.045
66 | CCUCUCGAUACUUUACAACCUACUACCUCA | 2.13 ± 0.14
67 | CCUCUGGAUAGUAUACAACGUACUACCUCA | 0.0367 ± 0.011
68 | GGAGUGGAUAGUAUUCAACCUACUACCUCA | 0.584 ± 0.064
69 | GGUCUGCAUACUAUACAACCUACUACCUGA | 0.677 ± 0.13

Row | Sequence | pre-steady-state target cleavage rate
70 | GCUCAGGAUACUAUACAUCCUACUACCUCA | 1.85 ± 0.099
71 | GGAGACCUAACUAUAGAACCUACUACCUGA | 0.188 ± 0.066
72 | GCUCUGGAUACCAUACAACCUACUACCUCA | 0.756 ± 0.059
73 | GGAGUAGAUACUAUACAACCUACUACCUCA | 1.55 ± 0.074
74 | GCUCUGGUUACUUUACAACCUACUACCUCA | 1.7 ± 0.089
75 | GGAGAGUGAUACUAUACAACCUACUACCUCA | 2.1 ± 0.15
76 | GGAGACCUUAGUAUACUACCUACUACCUCA | 0.0222 ± 0.0051
77 | CCACUGGAUUCUAUACAACCUACUACCUCA | 2.08 ± 0.12
78 | CCUCUGGUUACUAUACAACCUACAACCUCA | 1.28 ± 0.089
79 | GGAGACCUUACUAUACAUGGUACUACCUCA | 0.00452 ± 0.0025
80 | GGACUGCGAUACUAUACAACCUACUACCUCA | 1.79 ± 0.13
81 | GCCCUGGAUACUAUACAACCUACUACCUCA | 2.17 ± 0.12
82 | GCUCGUGGAUACUAUACAACCUACUACCUCA | 1.85 ± 0.095
83 | GGAGAGGAUACUAUUCAACCUACUACCUCA | 1.23 ± 0.062
84 | GGAGACCUAUCUAUACUACCUACUACCUCA | 0.0899 ± 0.011
85 | GGAGACCAUACUAAACAACCUACUUCCUCA | 0.195 ± 0.024
86 | GGAGACCUUACAAUAGAACCUACUACCUCA | 0.167 ± 0.022
87 | GGUCUGGAUACUAUACAACCUUACUACCUCA | 0.00317 ± 0.0022
88 | GGAGACGAUACUUUACAACCUACUAGCUCA | 0.142 ± 0.027
89 | GGUCACCAUACUAUACAACCUACUACCUCA | 1.77 ± 0.11
90 | GGUCAGCAUACUAUACAACCUACUACCUCA | 1.81 ± 0.096
